Test results as given in PubChem BioAssay (NCATS).
Records with an inconclusive call do not appear. Activity calls are given as the source filed them. Unless noted, calls come from the whole dose curve; as a rule, active = well fitted curve in the direction sought with a large enough effect; inconclusive = small, poorly fitted or top-dose-only effect, or another doubt; inactive = no such curve, though single readings can be large; an effect the other way counts as inactive or inconclusive.

Experiments:
[1] = target: Lysosomal acid glucosylceramidase (Homo sapiens) (UniProt P04062); assay: Glucocerebrosidase-p2 (AID 348; in the data active = potency below about 10 µM; note: potency is the fitted concentration of half-maximal effect); details: purified GBA, blue fluorogenic substrate, 40 min
Chain of Lysosomal acid glucosylceramidase (Homo sapiens) (P04062 whole entry, looked up): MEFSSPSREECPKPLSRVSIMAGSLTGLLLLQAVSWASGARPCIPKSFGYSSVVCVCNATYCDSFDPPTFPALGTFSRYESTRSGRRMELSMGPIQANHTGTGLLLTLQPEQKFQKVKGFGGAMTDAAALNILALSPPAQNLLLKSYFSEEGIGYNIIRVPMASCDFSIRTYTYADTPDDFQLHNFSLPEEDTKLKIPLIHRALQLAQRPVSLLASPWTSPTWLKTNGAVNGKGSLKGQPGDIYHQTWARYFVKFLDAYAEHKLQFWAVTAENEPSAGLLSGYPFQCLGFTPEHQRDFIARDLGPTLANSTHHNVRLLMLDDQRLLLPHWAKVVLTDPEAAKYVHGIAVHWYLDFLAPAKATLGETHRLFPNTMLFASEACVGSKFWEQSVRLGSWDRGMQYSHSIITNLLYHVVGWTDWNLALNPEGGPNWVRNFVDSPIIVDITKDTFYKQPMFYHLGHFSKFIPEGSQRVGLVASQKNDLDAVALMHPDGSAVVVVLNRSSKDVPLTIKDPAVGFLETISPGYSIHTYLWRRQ
Method in brief: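 Normal human glucocerebrosidase (0.2 nM) with blue fluorogenic substrate (80 uM final) in citrate/phosphate pH 5.9 with 10mM sodium taurocholate, 0.01% tween-20; 40 min RT, NaOH/glycine stop; fluorescence Ex 365/Em 440; AC50 from a titration from 0.6 nM upwards.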

[2] = AP1 Signaling Pathway (AID 357; active = well fitted curve in either direction with a large enough effect, not every such curve was filed as active;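 note: ME-180 reporter cells stimulated with EGF at its EC50 level; % is set by controls: 0 for no effect and ±100 for the full control effect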); details: ME-180 AP-1-bla reporter, EGF-induced, beta-lactamase ratio, 5 h; at 7.69 µM (top of the series) unless noted
Method in brief: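 AP-1-bla ME-180 cells, Opti-MEM + 0.5% dialyzed FBS, plated overnight 37 °C. Cpd titration + EC50 EGF, 5 h 37 °C. CCF4 2.5 h RT; ex 405, em 460/530 ratio → %activity, AC50.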

[3] = target: Cytochrome P450 1A2 (Homo sapiens) (UniProt P05177); assay: p450-cyp1a2 (AID 410; calls by dose curve; note: potency is the fitted concentration of half-maximal effect;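 for activity change, negative = inhibition: -100% = full effect of reference inhibitor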); details: recombinant CYP1A2, luciferin-ME demethylation, luminescence; series mostly up to 57 µM
Chain of Cytochrome P450 1A2 (Homo sapiens) (P05177 whole entry, looked up): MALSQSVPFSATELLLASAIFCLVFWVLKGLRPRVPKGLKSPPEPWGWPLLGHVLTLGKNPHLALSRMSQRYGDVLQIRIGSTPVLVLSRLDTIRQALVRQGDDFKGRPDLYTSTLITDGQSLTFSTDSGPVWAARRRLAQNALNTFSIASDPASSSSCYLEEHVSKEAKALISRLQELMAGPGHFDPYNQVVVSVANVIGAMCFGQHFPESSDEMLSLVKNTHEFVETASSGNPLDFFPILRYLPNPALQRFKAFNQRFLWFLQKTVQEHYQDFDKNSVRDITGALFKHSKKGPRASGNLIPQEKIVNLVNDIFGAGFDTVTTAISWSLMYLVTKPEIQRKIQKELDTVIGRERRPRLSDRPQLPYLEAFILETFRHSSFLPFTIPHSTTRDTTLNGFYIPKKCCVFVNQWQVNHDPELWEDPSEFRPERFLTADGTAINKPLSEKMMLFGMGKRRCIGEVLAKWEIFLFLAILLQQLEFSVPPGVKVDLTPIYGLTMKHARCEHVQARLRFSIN
Method in brief: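 O-Demethylation of luciferin 6' methyl ether by human CYP1A2 is monitored as luciferase luminescence. Substrate sits at Km (100uM); enzyme is 20nM. Values are scaled to 57 uM furafylline as maximal inhibition.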

[4] = NFAT Signaling Pathway (AID 444; active = well fitted curve in either direction with a large enough effect, not every such curve was filed as active;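 note: carbachol stimulus at about its EC50 of 1 µM final; % is set by controls: 0 for no effect and ±100 for the full control effect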); details: Jurkat NFAT-bla M1, carbachol, beta-lactamase ratio, 5 h; at 7.69 µM (top of the series) unless noted
Method in brief: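 Jurkat cells carrying an NFAT-driven β-lactamase reporter and co-transfected muscarinic M1 receptor were treated with compound plus carbachol (1 uM final, an EC50 level) for 5 h at 37 °C. CCF4 loading followed for 1 h at RT; 460/530 nm ratio gave %activity.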

[5] = Stat Signaling Pathway (AID 446; active = well fitted curve in either direction with a large enough effect, not every such curve was filed as active;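 note: ME-180 cervical cancer cells given 40 pM IL-6 alongside compound; SIE-controlled beta-lactamase reporter measured as 460/530 nm FRET emission ratio; % is set by controls: 0 for no effect and ±100 for the full control effect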); details: ME-180 (cervical carcinoma) SIE beta-lactamase reporter, IL-6 stimulated, 5 h; at 7.69 µM (top of the series) unless noted
Method in brief: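 Emission at 460 and 530 nm (excitation 405 nm) reports SIE-controlled beta-lactamase in ME-180 cells. Cells received compound with 40 pM IL-6 for 5 hrs at 37 C; data scaled between 300 pM IL-6 and 125 nM JAK-inhibitor controls.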

[6] = target: Glucocorticoid receptor (Homo sapiens) (UniProt P04150); assay: GR-GFP Redistribution (AID 450;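 active = compounds whose dose series gives a full or clear partial fitted curve of increased nuclear translocation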; note: potency is the fitted concentration of half-maximal effect); details: U2OS GR-GFP nuclear translocation, laser cytometry, 2 h
Chain of Glucocorticoid receptor (Homo sapiens) (P04150 whole entry, looked up, the tested form may be a part): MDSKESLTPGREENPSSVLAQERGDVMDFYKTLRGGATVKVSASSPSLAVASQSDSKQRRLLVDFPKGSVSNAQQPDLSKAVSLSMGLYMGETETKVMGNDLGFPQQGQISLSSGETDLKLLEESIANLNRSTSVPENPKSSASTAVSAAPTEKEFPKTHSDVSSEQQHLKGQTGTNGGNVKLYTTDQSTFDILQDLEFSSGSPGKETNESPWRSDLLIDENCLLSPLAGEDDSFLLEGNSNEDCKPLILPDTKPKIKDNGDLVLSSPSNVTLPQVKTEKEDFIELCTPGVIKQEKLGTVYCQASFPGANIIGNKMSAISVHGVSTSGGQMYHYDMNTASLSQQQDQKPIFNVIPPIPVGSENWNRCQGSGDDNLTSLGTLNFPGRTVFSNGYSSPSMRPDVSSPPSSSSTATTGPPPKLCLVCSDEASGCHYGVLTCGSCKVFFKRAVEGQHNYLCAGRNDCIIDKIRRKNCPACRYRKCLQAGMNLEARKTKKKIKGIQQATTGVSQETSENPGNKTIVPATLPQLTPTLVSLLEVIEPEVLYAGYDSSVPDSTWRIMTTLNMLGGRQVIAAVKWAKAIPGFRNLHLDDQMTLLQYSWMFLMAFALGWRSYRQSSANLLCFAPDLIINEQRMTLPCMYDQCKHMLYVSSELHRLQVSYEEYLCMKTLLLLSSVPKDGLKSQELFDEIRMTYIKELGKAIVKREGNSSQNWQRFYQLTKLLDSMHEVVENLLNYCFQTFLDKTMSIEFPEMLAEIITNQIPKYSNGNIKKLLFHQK

[7] = target: Glucocorticoid receptor (Homo sapiens) (UniProt P04150); assay: GR-EFC Redistribution (AID 451; calls by dose curve; note: potency is the fitted concentration of half-maximal effect); details: CHO-K1 GR-EFC translocation, beta-gal luminescence, 2 h
Method in brief: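 CHO-K1 cells stably expressing nuclear-localized β-gal enzyme acceptor and GR fused C-terminally to the enzyme donor fragment; ligand-driven nuclear translocation restores β-gal by complementation. Compounds titrated up to 46 uM final, 2 h at 37 °C; luminescence read.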

[8] = target: Mitogen-activated protein kinase 10 (Mus musculus) (UniProt Q61831); assay: JNK3 AlphaScreen Assay (AID 530; active = well fitted curve in either direction with a large enough effect, not every such curve was filed as active;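 note: kinase came from lysate of stimulated human HepG2 cells; signal reports phosphorylation of biotinylated GST-cJun 1-79 at Ser73 with 10 µM ATP; % is set by controls: 0 for no effect and ±100 for the full control effect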); details: JNK3 lysate, c-Jun phosphorylation; series mostly up to 57.1 µM
Method in brief: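 Phosphorylation of biotinylated GST-cJun(1-79) at Ser73 is measured by AlphaScreen proximity luminescence. Enzyme is JNK3 in HepG2 lysates activated with interleukin-1beta and tumor necrosis factor alpha; ATP is 10 uM final.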

[9] = target: 3',5'-cyclic-AMP phosphodiesterase 4B (Homo sapiens) (UniProt Q07343); assay: qHTS Assay for Inhibitors of PDE-IV (AID 607; active = well fitted activation curve with a large enough effect in the main read-out, with a control signal flat, not every such curve was filed as active; note: % of control where 0% means no effect); details: HEK293 ACTOne CNG channel cells, membrane potential fluorescence; series mostly up to 22.9 µM
Chain of 3',5'-cyclic-AMP phosphodiesterase 4B (Homo sapiens) (Q07343 whole entry, looked up): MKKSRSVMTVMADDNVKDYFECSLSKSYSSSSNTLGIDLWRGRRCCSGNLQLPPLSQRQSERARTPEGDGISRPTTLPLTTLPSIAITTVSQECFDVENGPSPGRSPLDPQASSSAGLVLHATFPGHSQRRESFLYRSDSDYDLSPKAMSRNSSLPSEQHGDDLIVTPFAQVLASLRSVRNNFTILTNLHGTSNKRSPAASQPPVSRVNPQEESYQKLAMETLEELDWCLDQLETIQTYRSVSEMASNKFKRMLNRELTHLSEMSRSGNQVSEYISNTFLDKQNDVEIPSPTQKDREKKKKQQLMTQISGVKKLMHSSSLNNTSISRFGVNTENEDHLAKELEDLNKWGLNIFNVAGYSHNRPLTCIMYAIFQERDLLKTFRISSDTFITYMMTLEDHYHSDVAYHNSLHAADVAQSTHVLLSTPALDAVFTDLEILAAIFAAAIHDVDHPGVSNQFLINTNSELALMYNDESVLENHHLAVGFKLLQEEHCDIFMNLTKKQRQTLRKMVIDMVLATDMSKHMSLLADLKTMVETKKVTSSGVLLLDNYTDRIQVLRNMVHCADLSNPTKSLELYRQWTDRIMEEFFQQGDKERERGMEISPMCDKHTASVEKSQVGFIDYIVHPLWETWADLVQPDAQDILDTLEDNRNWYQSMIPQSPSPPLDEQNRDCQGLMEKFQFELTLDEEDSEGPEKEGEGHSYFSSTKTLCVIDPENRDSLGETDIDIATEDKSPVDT
Method in brief: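 The readout is membrane depolarisation from a cAMP-sensing CNG channel, detected with a potential dye at ex 535/em 590. Cells were HEK293-derived (endogenous PDE-IV) at 1000 cells/well, titrated up to 22.9 uM final.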

[10] = target: Cytochrome P450 3A4 (Homo sapiens) (UniProt P08684); assay: qHTS Assay for Activators of Cytochrome P450 3A4 (AID 885); details: recombinant CYP3A4, Luciferin-PPXE luminescence, 60 min; series mostly up to 57.1 µM; note: nearly all actives have a fitted effect of over 65% in size
Chain of Cytochrome P450 3A4 (Homo sapiens) (P08684 whole entry, looked up): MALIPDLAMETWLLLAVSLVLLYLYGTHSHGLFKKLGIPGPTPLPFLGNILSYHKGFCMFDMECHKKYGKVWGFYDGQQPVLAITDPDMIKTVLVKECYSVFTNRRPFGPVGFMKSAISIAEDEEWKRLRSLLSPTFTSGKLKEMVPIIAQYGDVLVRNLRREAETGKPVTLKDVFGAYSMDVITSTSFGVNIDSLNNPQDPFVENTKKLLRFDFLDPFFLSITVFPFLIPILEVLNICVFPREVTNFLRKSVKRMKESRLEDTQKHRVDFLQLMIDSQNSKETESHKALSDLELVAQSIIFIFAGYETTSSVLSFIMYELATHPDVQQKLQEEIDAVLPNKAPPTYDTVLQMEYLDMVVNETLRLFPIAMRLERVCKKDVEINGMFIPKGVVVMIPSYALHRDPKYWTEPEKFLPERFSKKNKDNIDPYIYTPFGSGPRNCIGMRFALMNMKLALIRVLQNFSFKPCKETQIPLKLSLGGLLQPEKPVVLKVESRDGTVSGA
Method in brief: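 Activators are scored by enhanced luminescence from CYP3A4 conversion of luciferin-PPXE (25uM, equal to KM) to luciferin, after 60 min at RT with an NADPH-regenerating system.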

[11] = qHTS Assay for Lipid Storage Modulators (AID 1519; calls by dose curve); details: Drosophila S3 cells, BODIPY lipid droplet/cell ratio, laser cytometry, cells loaded with oleic acid; for activity change, negative = inhibition: at 57.5 µM (top of the series)
Method in brief: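 Cells seeded at 5,000 per well were treated with compounds over a concentration series and loaded with oleic acid (400 uM, as added). Lipid droplet fluorescence (488 nm excitation, 500-530 nm channel) was read by laser-scanning cytometry and normalized to 20 uM Triacsin C.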

[12] = target: Dual specificity protein kinase CLK4 (Homo sapiens) (UniProt Q9HAZ1); assay: qHTS Assay for Inhibitors of CDC-like Kinase 4 (Kinase-Glo Assay) (AID 1770); details: recombinant Clk4, Kinase-Glo ATP depletion luminescence; series mostly up to 66.7 µM; note: % is set by controls: 0 for no effect and ±100 for the full control effect; nearly all actives have a fitted effect of over 65% in size
Chain of Dual specificity protein kinase CLK4 (Homo sapiens) (Q9HAZ1 whole entry, looked up): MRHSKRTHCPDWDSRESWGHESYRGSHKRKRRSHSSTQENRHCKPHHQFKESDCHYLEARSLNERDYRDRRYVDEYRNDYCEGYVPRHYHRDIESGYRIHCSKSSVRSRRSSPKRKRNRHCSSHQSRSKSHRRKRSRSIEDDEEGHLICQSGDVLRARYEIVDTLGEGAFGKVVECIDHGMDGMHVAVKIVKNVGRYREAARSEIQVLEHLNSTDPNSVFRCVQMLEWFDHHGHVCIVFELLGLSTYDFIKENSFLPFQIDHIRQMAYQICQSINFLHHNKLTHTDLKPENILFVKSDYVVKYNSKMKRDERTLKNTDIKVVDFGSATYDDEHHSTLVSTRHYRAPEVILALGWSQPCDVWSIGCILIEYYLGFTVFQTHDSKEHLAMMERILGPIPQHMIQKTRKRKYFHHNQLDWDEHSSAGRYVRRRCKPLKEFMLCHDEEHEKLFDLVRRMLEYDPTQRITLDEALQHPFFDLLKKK
Method in brief: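 Clk4 25 nM, RS peptide 100 uM, ATP 1 uM, pH 7.5 Tris, 10 mM MgCl2, 2.5 mM DTT; 4.5 h RT; ATP depletion read by Kinase-Glo luminescence.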

[13] = target: Dual specificity protein kinase CLK4 (Homo sapiens) (UniProt Q9HAZ1); assay: qHTS Assay for Inhibitors of CDC-like Kinase 4 (ADP-Glo Assay) (AID 1771); details: recombinant CLK4, ADP-Glo luminescence; series mostly up to 80 µM; note: % is set by controls: 0 for no effect and ±100 for the full control effect; nearly all actives have a fitted effect of over 70% in size
Method in brief: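 Compounds are pin-transferred onto substrate mix (100 uM RS peptide, 1 uM ATP), then 25 nM Clk4 is added. After 1 hr at room temperature, ADP-Glo reagent runs 45 min, detection reagent 30 min, then luminescence is read.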

[14] = target: Dual specificity protein kinase CLK4 (Homo sapiens) (UniProt Q9HAZ1); assay: qHTS Assay for Inhibitors of CDC-like Kinase 4 (ADP-FP Assay) (AID 1795); details: Transcreener ADP fluorescence polarization; series mostly up to 50 µM;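 note: recombinant human CLK4 phosphorylating RS repeat peptide at 1 µM ATP; % is set by controls: 0 for no effect and ±100 for the full control effect; nearly all actives have a fitted effect of over 60% in size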
Method in brief: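 Kinase activity was followed as ADP output, converted from fluorescence polarization with a calibration curve. Reactions ran one hour at low ATP (1 uM) with RS peptide substrate.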

[15] = Primary qHTS for small molecule stabilizers of the endoplasmic reticulum resident proteome: Secreted ER Calcium Modulated Protein (SERCaMP) assay (AID 1508630); details: SH-SY5Y GLuc-SERCaMP (Gaussia luciferase released on ER calcium loss) secretion, thapsigargin, luminescence; series mostly up to 38.4 µM; note: % is set by controls: 0 for no effect and ±100 for the full control effect
Method in brief: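 The SH-SY5Y reporter protocol was run at 3 concentrations up to 38.3 uM (primary) or 11 concentrations (follow-up): 16 h compound, 100 nM thapsigargin for 4 h, then extracellular luciferase luminescence.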

[16] = target: Ubiquitin carboxyl-terminal hydrolase 1 (Homo sapiens) (UniProt O94782); assay: Inhibitors of USP1/UAF1: Pilot qHTS (AID 504865); details: purified USP1/UAF1, Ub-rhodamine cleavage fluorescence; series mostly up to 54.9 µM;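 note: rhodamine fluorescence freed from ubiquitin-rhodamine substrate followed over time; top concentration of the series differs between compounds; % is set by controls: 0 for no effect and ±100 for the full control effect; nearly all actives have a fitted effect of over 35% in size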
Chain of Ubiquitin carboxyl-terminal hydrolase 1 (Homo sapiens) (O94782 whole entry, looked up): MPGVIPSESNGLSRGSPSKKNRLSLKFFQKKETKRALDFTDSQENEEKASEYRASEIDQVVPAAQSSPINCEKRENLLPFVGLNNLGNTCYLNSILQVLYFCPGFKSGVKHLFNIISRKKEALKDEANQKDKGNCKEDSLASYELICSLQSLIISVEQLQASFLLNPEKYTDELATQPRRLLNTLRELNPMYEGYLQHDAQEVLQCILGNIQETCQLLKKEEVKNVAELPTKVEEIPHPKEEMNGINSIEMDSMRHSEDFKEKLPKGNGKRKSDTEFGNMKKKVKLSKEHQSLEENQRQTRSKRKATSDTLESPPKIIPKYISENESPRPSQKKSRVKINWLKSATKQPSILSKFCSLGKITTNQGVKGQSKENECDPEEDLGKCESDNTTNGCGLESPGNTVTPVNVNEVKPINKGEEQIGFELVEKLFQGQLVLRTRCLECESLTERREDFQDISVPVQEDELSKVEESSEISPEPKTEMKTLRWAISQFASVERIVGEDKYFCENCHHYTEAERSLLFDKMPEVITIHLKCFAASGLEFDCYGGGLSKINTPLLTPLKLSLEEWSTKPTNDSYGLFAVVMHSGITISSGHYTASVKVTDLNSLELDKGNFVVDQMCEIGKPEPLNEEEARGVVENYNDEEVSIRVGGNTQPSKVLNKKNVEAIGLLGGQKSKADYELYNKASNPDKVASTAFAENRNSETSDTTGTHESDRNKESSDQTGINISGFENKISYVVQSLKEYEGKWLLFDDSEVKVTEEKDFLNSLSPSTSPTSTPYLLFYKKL
Method in brief: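 Enzyme-free wells gave the negative control, while test wells held 1nM USP1/UAF1 preincubated with compound for 15 min at room temperature. Ub-Rho at 150nM final started the reaction, and fluorescence at 480/540 nm was recorded kinetically.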

[17] = target: Cytochrome P450 3A4 (Homo sapiens) (UniProt P08684); assay: qHTS Assay for Inhibitors and Substrates of Cytochrome P450 3A4 (AID 884); details: recombinant CYP3A4, Luciferin-PPXE luminescence; series mostly up to 57.1 µM; note: potency is the fitted concentration of half-maximal effect; nearly all actives have a fitted effect of over 50% in size
Method in brief: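 Luminescent readout of luciferin produced by CYP3A4 (20 nM) dealkylation of Luciferin-PPXE, 25 uM (its KM). NADPH-driven reaction ran 60 min at RT after 10 min compound preincubation; data scaled to 57 uM ketoconazole as 100% inhibition.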

[18] = measured here: cell count channel max response
[19] = measured here: lipid channel max response

COCCNc1nc(-c2ccccc2OC)nc2ccccc12
15.6%: max response [11, 19]
inactive: Potency [1] > 2.29 µM | activity change, negative = inhibition [2] 12.5% | activity change, negative = inhibition [4] 8.54% | activity, negative = inhibition [5] 7.08% | Potency [6] > 46 µM | Potency [7] > 46 µM | outcome [8] | Potency [9] | Potency [10] | activity change, negative = inhibition [11] 6.78% | Potency [12] | Potency [13] | Potency [14] | Potency [15]
active: Potency [3] 0.794 µM
15.3%: max response [11, 18]

COc1ccc(-n2c(=O)c(-c3cn(C)c4ccccc34)nc3cnc(N4CCOCC4)nc32)cc1
9.94%: max response [11, 19]
inactive: Potency [1] > 11.4 µM | activity change, negative = inhibition [2] 11.1% | activity change, negative = inhibition [4] -2.62% | activity, negative = inhibition [5] 3.33% | Potency [6] > 9.22 µM | Potency [7] > 46 µM | outcome [8] | Potency [9] | activity change, negative = inhibition [11] 7.4% | Potency [12] | Potency [13] | Potency [14] | Potency [15]
4.27%: max response [11, 18]
active: Potency [3] 31.6 µM

Cc1nc2cnc(N(C)C)nc2n(C2CC2)c1=O
18.5%: max response [11, 19]
active: Potency [3] 3.98 µM
14.1%: max response [11, 18]
inactive: Potency [1] > 11.4 µM | activity change, negative = inhibition [2] -20% | activity change, negative = inhibition [4] 4.63% | activity, negative = inhibition [5] -4.62% | Potency [6] > 9.22 µM | Potency [7] > 46 µM | outcome [8] | Potency [9] | activity change, negative = inhibition [11] 5.93% | Potency [12] | Potency [13] | Potency [14] | Potency [16] | Potency [15]

Cc1noc(C)c1-c1cncnc1N(C)Cc1ccco1
11.5%: max response [11, 18]
inactive: Potency [1] > 11.4 µM | activity change, negative = inhibition [2] 1.41% | Potency [3] | activity change, negative = inhibition [4] -7.22% | activity, negative = inhibition [5] -0.77% | Potency [6] > 46 µM | Potency [7] > 46 µM | outcome [8] | Potency [9] | Potency [10] | activity change, negative = inhibition [11] 4.24% | Potency [12] | Potency [13] | Potency [14] | Potency [16] | Potency [15]
active: Potency [17] 3.16 µM
13.2%: max response [11, 19]

O=c1c(CCc2ccccc2)nc2cncnc2n1Cc1ccc(F)cc1
18.7%: max response [11, 18]
23.1%: max response [11, 19]
active: Potency [3] 10 µM | Potency [17] 3.16 µM
inactive: Potency [1] > 11.4 µM | activity change, negative = inhibition [2] -7.12% | activity change, negative = inhibition [4] -3.47% | activity, negative = inhibition [5] -6.1% | Potency [6] > 9.22 µM | Potency [7] > 46 µM | Potency [10] | activity change, negative = inhibition [11] 5.86% | Potency [12] | Potency [13] | Potency [14] | Potency [16] | Potency [15]

FC(F)(F)c1ccccc1-c1nc(NCCN2CCOCC2)c2ccccc2n1
18.8%: max response [11, 18]
21.5%: max response [11, 19]
active: Potency [3] 12.6 µM | Potency [17] 7.94 µM
inactive: Potency [1] > 11.4 µM | activity change, negative = inhibition [2] -6.06% | activity change, negative = inhibition [4] 6.4% | activity, negative = inhibition [5] 3.19% | Potency [6] > 46 µM | Potency [7] > 46 µM | outcome [8] | Potency [9] | Potency [10] | activity change, negative = inhibition [11] 4.77% | Potency [12] | Potency [13] | Potency [14] | Potency [16] | Potency [15]
